Giardia killer – kills Giardia lamblia; Giardia lamblia trophozoite viability; activity change, % at 7.66 µM, hits read low; AID 540267; 340,000 tested, 0.15% active; in the data active = activity change below about -80%; inconclusive = between about -30% and that limit;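 also: parasites exposed to compound for two days anaerobically before the ATP read; % is scaled to controls: 0 for no effect and ±100 for the full control effect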
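Trophozoites 100 cells/well + cpd; 48 hrs, 37 deg C, anaerobic. ATPLite 1-Step added, 15-30 min RT, luminescence read (ATP-based viability).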
Chronic BCR inh – inhibitors of chronic active B-cell receptor signaling; ABC-DLBCL IkBa-CBG/CBR reporter, luminescence ratio, 4 h; Potency, µM (titrated, usually from 46.1 µM), inactives show top-dose activity change, negative = inhibition, hits mostly inhibitors; 340,000 tested, 0.05% active; active = well fitted inhibition curve with a large enough effect in the signal ratio, with a control signal flat, not every such curve was filed as active; inconclusive = small, poorly fitted or top-dose-only effect, or effect the other way, or a change in a side signal; the % refers to the signal ratio;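 also: potency is read from the fitted curve at half-maximal effect; plate controls were basal doxycycline-induced cells for no effect and cells given 10 µM MG132 for full effect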
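TMD8 ABC-DLBCL cells carrying doxycycline-inducible green luciferase fused to IkappaBalpha plus unfused red luciferase were exposed to compounds (up to 46 uM) for 4 hrs at 37C. Activity came from the overlap-corrected green/red luminescence ratio.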
Gal4-VP16 FLuc – counter-screen for ROR gamma inhibitors: Gal4-VP16 reporter. Drosophila S2 Gal4-VP16 UAS-luciferase, luminescence, 20 h. Potency, µM (doses to about 53.6 µM), for the others: at the highest dose activity, negative = inhibition, most hits filed as inhibitors. 310,000 tested, 3.5% active. AID 2546;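 also: Gal4-VP16 expression switched on by copper sulfate through the metallothionein promoter; potency is read from the fitted curve at half-maximal effect; % is scaled to controls: 0 for no effect and ±100 for the full control effect; nearly all actives have a fitted effect of over 50% in size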
RORg inh – inhibitors of mouse ROR gamma transcriptional activity. Drosophila S2 Gal4-RORgamma UAS-luciferase reporter, 20 h. AID 2551. P51450. Potency, µM (highest dose often 53.6 µM), for the others: top-dose activity change, negative = inhibition, actives largely listed as inhibitors. 310,000 tested, 5.4% active; also: potency is read from the fitted curve at half-maximal effect; % is scaled to controls: 0 for no effect and ±100 for the full control effect; nearly all actives have a fitted effect of over 60% in size
Target sequence (P51450 whole entry, looked up, the tested form may be a part): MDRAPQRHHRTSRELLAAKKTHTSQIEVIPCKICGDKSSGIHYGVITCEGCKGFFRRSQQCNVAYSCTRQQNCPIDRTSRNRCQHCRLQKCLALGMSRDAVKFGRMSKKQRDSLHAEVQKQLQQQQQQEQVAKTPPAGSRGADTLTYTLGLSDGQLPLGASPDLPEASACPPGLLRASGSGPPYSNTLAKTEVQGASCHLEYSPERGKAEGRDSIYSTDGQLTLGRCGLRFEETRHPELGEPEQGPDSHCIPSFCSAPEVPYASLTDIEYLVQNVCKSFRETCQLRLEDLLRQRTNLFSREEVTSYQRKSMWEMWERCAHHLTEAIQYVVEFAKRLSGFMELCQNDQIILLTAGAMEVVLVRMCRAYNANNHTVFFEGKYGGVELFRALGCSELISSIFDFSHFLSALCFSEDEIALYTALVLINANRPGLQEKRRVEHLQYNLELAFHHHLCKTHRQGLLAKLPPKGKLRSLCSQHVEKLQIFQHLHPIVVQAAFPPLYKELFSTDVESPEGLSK
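In this cell-based reporter format, copper sulfate (700 uM final) drives Gal4–ROR gamma fusion expression from a metallothionein promoter in Drosophila Schneider cells; compounds preincubated 1 hr, reporter read after 20 hr at ambient temperature.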
MCF10A rereplic – DNA re-replication induction in MCF 10a cells. Potency, µM (highest dose often 46.1 µM), for the others: top-dose activity, positive = re-replication, usual class: activators. AID 624296. 350,000 tested, 2.9% active. MCF 10A DNA re-replication, Hoechst nuclear intensity, 48 h; also: potency is read from the fitted curve at half-maximal effect; % of control where 0% means no effect; nearly all actives have a fitted effect of over 50% in size
SW480 rereplic – induces DNA re-replication in SW480 colon adenocarcinoma cells. SW480 DNA re-replication, Hoechst DNA content imaging, 48 h. Potency, µM (top dose mostly 46.1 µM), inactives show at the top dose re-replication activation, actives largely listed as activators. 340,000 tested, 1.8% active. AID 624297; also: potency is read from the fitted curve at half-maximal effect; % of control where 0% means no effect; nearly all actives have a fitted effect of over 55% in size
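Per well, 250 cells were exposed to pinned compound for 48 hr. Nuclear DNA was visualised with Hoechst (40 min, 37 C) and total object intensity recorded by fluorescence scanning.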
* hit, by the source's call; ? = inconclusive; / = no result shown; [ ] = dose if it differs, or a comment. Rows were chosen to be rich in hits. Some 8.3% of all compounds tested hit in one or more screens of this group. Unless noted, calls follow the shape of the dose curve; as a rule, active = well fitted curve in the direction sought with a large enough effect; inconclusive = small, poorly fitted or top-dose-only effect, or another doubt; inactive = no such curve, though single readings can be large; an effect the other way counts as inactive or inconclusive.

SMILES	Giardia killer	Chronic BCR inh	Gal4-VP16 FLuc	RORg inh	MCF10A rereplic	SW480 rereplic
Oc1ccc(C(=S)N2CCCCCC2)cc1	-4	-8%	6%	8%	-2%	-3%
O=C(O)/C(=C\c1cn(-c2ccccc2)nc1-c1cccnc1)NC(=O)c1ccccc1	-10	5%	-10%	4%	1%	-6%
COc1ccc2c(c1)C(=O)N1[C@H]3c4cc(Br)ccc4OC[C@@H]3[C@H](c3ccccc3)[C@]1(C)C(=O)N2	-21	?	/	/	4.1µM*	21µM*
Cc1ccc(C(=O)COC(=O)c2ccc3c(c2)C(=O)N(c2cccc4ncccc24)C3=O)cc1C	-20	0%	16µM*	?	16µM*	1%
C[C@H](NC(=O)c1[nH]cnc1C(=O)N[C@H](C)c1ccccc1)c1ccccc1	5	?	/	/	9%	-3%
CC1(CCc2ccccc2)NC(=S)N(c2ccc(Cl)cc2)N1 (centres undefined)	-12	?	?	10µM*	18%	8%
FC(F)(F)c1ccc(-n2cnc3ccccc32)nc1	6	11%	-10%	41%	12%	?
CCNC(=S)N/N=C1\C(=O)c2cccc3cccc1c23	-20	?	4.5µM*	3.2µM*	21µM*	-3%
COCc1cc(=O)[nH]c(Nc2nc3ccc(C)cc3o2)n1	-9	?	3.2µM*	4.5µM*	?	?
Cc1cc(OCc2cccc(S(=O)(=O)N3CCOCC3)c2)ccc1Cl	0	-9%	/	/	5%	-15%
CCc1nc2ccccc2[nH]1	-4	1%	17%	25%	-8%	-4%
O=C(NC(NC(=S)Nc1ccc(F)c([N+](=O)[O-])c1)C(Cl)(Cl)Cl)C(c1ccccc1)c1ccccc1 (centres undefined)	/	/	5µM*	4µM*	/	/
CCOC(=O)C1=C(N)OC2=C(C(=O)CC(C)(C)C2)C1c1cc(CSc2nnnn2C)cs1 (centres undefined)	7	2%	-5%	30%	-1%	-2%
O=C(NNS(=O)(=O)c1ccccc1)c1ccc(S(=O)(=O)N2CCCCC2)cc1	-1	-4%	-1%	20%	3%	3%
C[n+]1ccn(CC(=O)c2cc(C(C)(C)C)c(O)c(C(C)(C)C)c2)c1	-7	-1%	-14%	24%	0%	?
CCN(c1ccccc1)S(=O)(=O)c1nnc(NC(=O)C(C)(C)C)s1	-11	6%	-1%	4%	0%	25%
COc1cc(C(=O)Nc2ccc3ccccc3c2)cc(OC)c1OC	-4	?	-1%	37%	2.6µM*	1.3µM*
O=C1c2ccc(Br)cc2C(=O)N1c1ccc(Cc2ccncc2)cc1	4	-3%	14µM*	?	1%	-6%
CSc1nsc(/C=C/Nc2ccc(O)cc2C)c1C#N	8	?	-2%	?	?	23µM*
COc1cc(Br)c(CC(=O)NC2CC2)cc1OC	-17	-12%	2%	-24%	4%	1%
COc1ccc(/C=C/C(=O)c2ccc3c(c2)OCCO3)cc1[N+](=O)[O-]	-10	-16%	1%	0%	3.7µM*	12µM*
O=C(NCc1cccnc1)c1ccc(CS(=O)(=O)c2ccc(Cl)cc2)o1	4	6%	1%	21%	3%	2%
COc1ccc(CNC(=O)CCSc2nc(-c3ccc4c(c3)OCO4)cc(C(F)(F)F)n2)cc1	6	-6%	?	?	21µM*	?
Cc1cc(Br)ccc1NC(=S)Nc1cccc([N+](=O)[O-])c1	-3	-1%	?	11µM*	-21%	-81%
COc1cc(/C=N\Nc2nc3ccccc3o2)cc(OC)c1OC	15	?	?	?	2%	-1%
C=CCN=C1NN=C(c2cc(C)n(CCOC)c2C)CS1	12	?	-83%	1µM*	0%	-1%

Bioassay records deposited in PubChem by National Center for Advancing Translational Sciences (NCATS).
